Assay [1] in a line: binders of probe aFSTL3 on microarray, primary screen, stem cell growth factor project, biochemical, small-molecule microarray, fluorescence 635/667 (AID 1064).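 Also: measures binding of the biotinylated anti-FSTL3 antibody to printed compounds.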 The following applies: higher = more signal.
Assay [2] is described as follows: binders from COS7 lysate, DM2A8 probe, primary screen, torsin A project, cell lysate, small-molecule microarray, fluorescence 635/667 (AID 1065). The following applies: higher = more signal, COS7 lysate expressing mutant human TOR1A.
The nature of assay [3]: binders of probe aFGF2 on microarray, primary screen, stem cell growth factor project, biochemical, small-molecule microarray, fluorescence 635/667 (AID 1067).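 Also: measures binding of biotinylated aFGF2 protein to printed compounds on slides; z-score merges feature fluorescence and signal-to-noise across triplicate slides.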 The note with it: higher = more signal.
Assay [4] can be described thus: binders of probe aFGF10 on microarray, primary screen, stem cell growth factor project, biochemical, small-molecule microarray, fluorescence 635/667 (AID 1071).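 Also: score merges 667 nm spot intensity and signal to noise from triplicate slides.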 The following applies: higher = more signal.
Assay [5] addresses Neurogenic locus notch homolog protein 2 (Homo sapiens) (UniProt Q04721). Nature of the assay: Notch2 binders on small-molecule microarrays, primary screen, biochemical, small-molecule microarray, 635 nm fluorescence, stem cell growth factors (AID 1073). The note with it: Notch2 binding, higher = more signal.
Assay [6] addresses Pro-neuregulin-1, membrane-bound isoform (Homo sapiens) (UniProt Q02297). Nature of the assay: NRG1 binders on small-molecule microarrays, primary screen, psychiatric disease protein project, biochemical, small-molecule microarray, fluorescence 635/667 (AID 1075).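 Also: score combines 667 nm spot fluorescence with signal to noise.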 The note with it: NRG1 binding, 635 nm fluorescence, higher = more signal.
Assay [7] relates to Neuregulin-1 EGF-like domain. Nature of the assay: binders of neuregulin-1 EGF-like domain, primary screen, biochemical, small-molecule microarray, 635 nm fluorescence (AID 1081).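 Also: binding of the protein to compounds printed on small-molecule microarray slides.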 The following applies: small-molecule microarray binding, higher = more signal.
Assay [8] can be described thus: FRG1 promoter luciferase signal modulators, primary screen, FRG1 inhibition for FSHD, cell-based, C2C12 myotubes, firefly/Renilla luciferase, luminescence (AID 1084). The following applies: higher = more signal, called active from +8 up or from −8 down.
Assay [9] is described as follows: binders of probe aFST on microarray, primary screen, stem cell growth factor project, biochemical, small-molecule microarray, fluorescence 635/667 (AID 1086).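 Also: score merges 667 nm fluorescence with signal-to-noise of each printed compound spot.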 The following applies: higher = more signal.
Assay [10] is described as follows: binders of probe aHhip on microarray, primary screen, stem cell growth factor project, biochemical, small-molecule microarray, fluorescence 635/667 (AID 1087).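 Also: score merges spot fluorescence at 667nm with spot signal to noise ratio.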 The note with it: higher = more signal.
Assay [11] has as its system PRMT1 (protein arginine N-methyltransferase 1). As to the kind of experiment: PRMT1 binders on small-molecule microarrays, primary screen, biochemical, small-molecule microarray, 635 nm fluorescence (AID 1088).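 Also: binding of Prmt1 protein to compounds spotted on small-molecule microarray slides.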 The note with it: small-molecule microarray binding, higher = more signal.
A short description of assay [12]: yeast growth modulation, basal conditions, primary screen, YJM789 clinical isolate, OD600, 24 h (AID 1089).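 Also: growth of clinical yeast isolate S. cerevisiae YJM 789 seeded 1000 cells per well; test concentration not given here.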 The note with it: S. cerevisiae YJM789 growth, higher = more signal, called active from +8 up or from −8 down.
A short description of assay [13]: fission yeast growth modulation, primary screen, strain 972, OD600, 24 h, no modulator (AID 1090).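 Also: basal condition with compound alone and no growth modifier present; test concentration not given here.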 The following applies: S. pombe 972 growth, higher = more signal, called active from +8 up or from −8 down.
Assay [14] is described as follows: S. cerevisiae growth modulation with rapamycin, primary screen, strain BY4716, OD600, 96 h (AID 1091). Also: test concentration not given here. The note with it: higher = more signal, called active from +8 up or from −8 down.
Assay [15] addresses Torsin-1A-interacting protein 2 (Homo sapiens) (UniProt Q8NFQ8). As to the kind of experiment: LULL1 binders on small-molecule microarray, primary screen, cell lysate, human LULL1 lysate, 635/667 nm fluorescence (AID 1092).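 Also: score merges per-feature 667 nm fluorescence with signal-to-noise.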 The following applies: hLULL1 lysate binding, 635 nm fluorescence, higher = more signal.
Assay [16] in a line: E. coli growth modulation, two-sided OD650, primary screen, E. coli filamentation project, strain DRC41, 24 h (AID 1093).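 Also: MC1000 strain lacking acrAB efflux and sulA so SOS filamentation is blocked; test concentration not given here.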 The following applies: OD650, 24 h, higher = more signal, called active from +8 up or from −8 down.
Assay [17] can be described thus: small-molecule microarray binders of probe aLefty2, primary screen, biochemical, biotinylated probe, 635/667 nm fluorescence (AID 1094).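 Also: score merges spot fluorescence near 667 nm with spot signal-to-noise ratio.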 The following applies: higher = more signal.
Assay [18] relates to Noggin (protein binding on small-molecule microarray). As to the kind of experiment: Noggin binders on small-molecule microarray, primary screen, biochemical, 635/667 nm fluorescence (AID 1095).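 Also: score merges 667 nm feature fluorescence with signal to noise over triplicate slides.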 The note with it: 635 nm fluorescence, higher = more signal.
Assay [19] has as its target Neurogenic locus notch homolog protein 3 (Homo sapiens) (UniProt Q9UM47). Nature of the assay: NOTCH3 binders on small-molecule microarray, primary screen, biochemical, 635/667 nm fluorescence (AID 1096). The note with it: NOTCH3 binding, 635 nm fluorescence, higher = more signal.
A short description of assay [20]: small-molecule microarray binders of probe aEGFR, primary screen, biochemical, biotinylated probe, 635/667 nm fluorescence (AID 1097).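 Also: probe is a biotinylated anti-EGFR antibody binding compounds printed on slides; score combines fluorescence near 667 nm and signal to noise of each spot.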 The following applies: higher = more signal.

Calls of active or inactive are those of the source.

Neurogenic locus notch homolog protein 3 (Homo sapiens), sequence (Q9UM47 whole entry, looked up): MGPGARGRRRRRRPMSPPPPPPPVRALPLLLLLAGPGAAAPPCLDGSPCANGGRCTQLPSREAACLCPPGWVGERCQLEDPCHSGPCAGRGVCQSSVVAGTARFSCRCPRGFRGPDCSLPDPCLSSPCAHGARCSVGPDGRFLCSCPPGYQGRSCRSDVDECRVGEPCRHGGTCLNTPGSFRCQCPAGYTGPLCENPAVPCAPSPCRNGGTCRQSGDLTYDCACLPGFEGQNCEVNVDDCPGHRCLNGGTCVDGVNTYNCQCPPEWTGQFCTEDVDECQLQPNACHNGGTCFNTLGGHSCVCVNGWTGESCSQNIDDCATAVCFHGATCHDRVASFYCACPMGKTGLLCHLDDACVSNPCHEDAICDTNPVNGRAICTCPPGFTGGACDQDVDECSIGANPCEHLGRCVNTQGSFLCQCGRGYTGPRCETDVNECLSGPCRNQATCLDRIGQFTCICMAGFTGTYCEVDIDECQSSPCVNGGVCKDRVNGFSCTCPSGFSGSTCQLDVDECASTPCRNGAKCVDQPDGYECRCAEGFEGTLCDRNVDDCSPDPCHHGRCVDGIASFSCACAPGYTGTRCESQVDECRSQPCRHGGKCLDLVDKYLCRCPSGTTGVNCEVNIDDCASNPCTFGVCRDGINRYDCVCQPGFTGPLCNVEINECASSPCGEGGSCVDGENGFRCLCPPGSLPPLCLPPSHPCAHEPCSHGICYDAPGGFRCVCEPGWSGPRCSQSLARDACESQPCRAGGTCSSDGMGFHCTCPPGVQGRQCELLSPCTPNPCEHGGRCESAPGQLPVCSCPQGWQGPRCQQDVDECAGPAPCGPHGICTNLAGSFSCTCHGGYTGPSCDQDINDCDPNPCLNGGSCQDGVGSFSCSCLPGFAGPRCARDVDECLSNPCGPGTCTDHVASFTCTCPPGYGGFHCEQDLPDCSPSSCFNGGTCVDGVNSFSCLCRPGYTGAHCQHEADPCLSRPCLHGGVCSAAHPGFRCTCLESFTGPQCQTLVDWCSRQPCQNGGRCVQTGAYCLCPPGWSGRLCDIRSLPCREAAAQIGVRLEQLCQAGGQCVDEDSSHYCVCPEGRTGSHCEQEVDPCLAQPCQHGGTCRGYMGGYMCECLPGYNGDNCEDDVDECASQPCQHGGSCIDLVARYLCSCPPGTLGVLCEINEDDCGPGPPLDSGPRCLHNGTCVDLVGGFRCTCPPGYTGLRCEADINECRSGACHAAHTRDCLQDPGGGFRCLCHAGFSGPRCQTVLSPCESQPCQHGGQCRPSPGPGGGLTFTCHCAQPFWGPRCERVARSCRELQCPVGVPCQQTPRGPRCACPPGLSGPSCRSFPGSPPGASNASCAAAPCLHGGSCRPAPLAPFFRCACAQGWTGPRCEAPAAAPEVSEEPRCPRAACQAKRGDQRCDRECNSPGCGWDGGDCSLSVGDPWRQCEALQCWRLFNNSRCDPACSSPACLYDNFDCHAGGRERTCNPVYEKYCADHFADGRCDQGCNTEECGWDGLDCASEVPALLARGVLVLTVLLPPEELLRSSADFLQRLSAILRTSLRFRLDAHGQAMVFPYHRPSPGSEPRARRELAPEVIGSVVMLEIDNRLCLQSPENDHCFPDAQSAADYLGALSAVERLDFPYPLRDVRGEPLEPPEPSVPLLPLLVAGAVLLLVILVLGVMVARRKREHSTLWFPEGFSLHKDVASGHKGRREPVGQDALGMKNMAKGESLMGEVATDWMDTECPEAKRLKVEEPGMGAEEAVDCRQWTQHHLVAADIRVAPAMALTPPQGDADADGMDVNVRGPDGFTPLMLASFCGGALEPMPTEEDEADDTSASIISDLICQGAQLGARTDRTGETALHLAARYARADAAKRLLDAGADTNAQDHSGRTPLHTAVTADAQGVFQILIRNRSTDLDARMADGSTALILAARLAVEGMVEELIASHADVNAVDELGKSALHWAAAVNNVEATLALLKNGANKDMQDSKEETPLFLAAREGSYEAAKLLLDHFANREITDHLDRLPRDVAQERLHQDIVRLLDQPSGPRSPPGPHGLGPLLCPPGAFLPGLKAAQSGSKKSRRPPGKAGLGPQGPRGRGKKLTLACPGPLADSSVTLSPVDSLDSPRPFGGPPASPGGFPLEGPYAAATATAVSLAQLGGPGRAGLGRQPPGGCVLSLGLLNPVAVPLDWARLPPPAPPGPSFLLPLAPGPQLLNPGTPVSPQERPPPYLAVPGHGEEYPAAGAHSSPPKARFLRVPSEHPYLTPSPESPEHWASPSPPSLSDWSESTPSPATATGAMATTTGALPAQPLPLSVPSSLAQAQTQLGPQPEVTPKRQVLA
Torsin-1A-interacting protein 2 (Homo sapiens), sequence (Q8NFQ8 whole entry, looked up): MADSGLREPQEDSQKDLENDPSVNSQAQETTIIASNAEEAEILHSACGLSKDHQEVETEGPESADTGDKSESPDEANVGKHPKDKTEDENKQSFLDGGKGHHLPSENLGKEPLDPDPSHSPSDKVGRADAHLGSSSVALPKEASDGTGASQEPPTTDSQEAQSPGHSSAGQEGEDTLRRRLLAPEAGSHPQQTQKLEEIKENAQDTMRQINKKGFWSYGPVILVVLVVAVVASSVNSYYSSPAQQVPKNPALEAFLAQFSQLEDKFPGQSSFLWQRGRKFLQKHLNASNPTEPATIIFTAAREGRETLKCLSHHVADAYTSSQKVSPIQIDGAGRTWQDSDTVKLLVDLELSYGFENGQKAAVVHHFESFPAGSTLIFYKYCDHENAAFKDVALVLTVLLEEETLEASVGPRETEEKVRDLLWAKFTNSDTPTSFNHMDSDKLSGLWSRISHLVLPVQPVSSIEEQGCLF
Pro-neuregulin-1, membrane-bound isoform (Homo sapiens), sequence (Q02297 whole entry, looked up, the tested form may be a part, canonical isoform): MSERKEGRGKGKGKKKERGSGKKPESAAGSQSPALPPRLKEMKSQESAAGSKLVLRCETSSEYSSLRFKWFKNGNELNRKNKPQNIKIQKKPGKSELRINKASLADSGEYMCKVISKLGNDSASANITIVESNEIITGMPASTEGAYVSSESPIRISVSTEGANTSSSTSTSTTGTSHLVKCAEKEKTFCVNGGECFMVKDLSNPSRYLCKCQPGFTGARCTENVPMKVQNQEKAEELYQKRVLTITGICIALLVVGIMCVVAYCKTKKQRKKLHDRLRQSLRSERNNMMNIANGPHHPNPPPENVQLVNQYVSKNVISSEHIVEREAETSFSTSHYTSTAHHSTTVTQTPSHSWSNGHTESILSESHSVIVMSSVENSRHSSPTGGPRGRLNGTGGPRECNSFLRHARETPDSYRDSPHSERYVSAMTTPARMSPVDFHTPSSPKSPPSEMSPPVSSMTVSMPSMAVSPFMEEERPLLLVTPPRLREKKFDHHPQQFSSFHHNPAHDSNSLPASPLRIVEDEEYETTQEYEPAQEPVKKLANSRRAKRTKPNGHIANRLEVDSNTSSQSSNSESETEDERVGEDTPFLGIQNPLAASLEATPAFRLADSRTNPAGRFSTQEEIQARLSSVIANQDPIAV

Regarding `O=C1C=C(c2ccccc2)C(=O)C2=C1CC([C@H]1Oc3ccccc3S(=O)(=O)N3CCC[C@@H]13)=CC2`, the composite z-score in [1] is -0.415; in [2] it was -0.618; in assay [3] it was -0.119; in assay [4] it was -0.0024; in [5], -0.103; in assay [6], 0.0032. Also, the composite z-score is -0.702 in [7]; 1.49 in assay [9]; -0.0296 in assay [10]; 0.345 in assay [11]; -0.101 in assay [15]; -0.183 in assay [17]. Moreover, the composite z-score in [18] is -0.194; in assay [19], 0.0989; in assay [20], -0.135. Further, the z-score in assay [8] is -0.7 (inactive); in assay [12], -0.418 (inactive); in assay [13] it was -3.32 (inactive); in [14], 13.4 (active); in assay [16] it was 0.542 (inactive).

In the case of `CN(C)CCCNC(=O)[C@@]1(Cc2ccccc2I)c2ccccc2C(=O)N(C2CCCCC2)[C@H]1c1ccc(CO)cc1`, the composite z-score amounted to 1.13 in [1]; 1.02 in [2]; 0.0676 in assay [3]; 0.293 in [4]; 1.24 in [5]; 0.418 in assay [6]. The composite z-score in assay [7] worked out at 1.26; in [9], 0.68; in [10], 0.214; in [11], 1.55; in assay [15], 2.34; in [17] it was 0.446. Moreover, the composite z-score in assay [18] came to 0.27; in assay [19], 0.953; in assay [20], 0.123. For the same molecule, the z-score in assay [8] was -3.32 (inactive); in assay [12], 0.273 (inactive); in [13] it was -19.5 (active); in assay [14], -2.99 (inactive); in assay [16] it was 0.0304 (inactive).

Take `COC(=O)[C@H](Cc1ccccc1)N1CC2=CCCC=C[C@@H]2[C@H]1[C@H](O)Cc1ccccc1`: the composite z-score in assay [1] was -0.22; in assay [2], 0.0803; in assay [3], -0.103; in [4], 0.311; in [5], -0.0146; in assay [6] it was 0.112. Also, the composite z-score was 0.667 in assay [7]; 0.0599 in assay [9]; -0.0427 in assay [10]; 0.438 in [11]; 0.626 in [15]; -0.0632 in assay [17]. The values for the composite z-score in [18], in assay [19] and in assay [20] were 1.15, 0.215 and -0.111, respectively. Further, the z-score in assay [8] is 0.569 (inactive); in assay [12], -1.09 (inactive); in [13], -2.01 (inactive); in assay [14], -0.172 (inactive); in assay [16] it was -0.496 (inactive).

`O=C(NCCN1CCOCC1)[C@@H]1c2ccccc2C(=O)N(Cc2ccccc2C(F)(F)F)[C@H]1c1ccc(CO)cc1`: the composite z-score in assay [1] was -1.15; in assay [2] it was -0.438; in assay [3], -0.319; in [4] it was -0.613; in assay [5], -1.2; in assay [6], 0.875. Also, the composite z-score was -0.755 in assay [7]; 0.48 in [9]; -0.504 in [10]; 1.56 in assay [11]; 1.81 in assay [15]; -0.525 in assay [17]. In addition, the composite z-score was -0.982 in assay [18], -0.842 in assay [19] and -0.403 in [20]. Further, the z-score was -1.79 (inactive) in assay [8]; -0.451 (inactive) in assay [12]; -0.539 (inactive) in assay [13]; -0.705 (inactive) in assay [14]; 0.75 (inactive) in assay [16].

`CC(C)=CCCC(C)=CC(O)C1C=CC2C(=O)NC(=O)C2N1Nc1ccc(Cl)cc1Cl` (stereo not given): the composite z-score in assay [1] is 0.235; in assay [2], 0.401; in assay [3], 0.234; in assay [4], 0.214; in assay [5], 0.933; in assay [6], 1.86. Moreover, the composite z-score in [7] was found to be 0.915; in assay [9], 0.901; in assay [10], 0.0373; in assay [11], 0.258; in assay [15], 2.31; in [17], 0.17. Moreover, the composite z-score is -0.218 in assay [18], 0.845 in assay [19] and -0.0904 in [20]. The z-score in [8] was 1.89 (inactive); in assay [12], -0.835 (inactive); in assay [13], -4.51 (inactive); in assay [14] it was 0.279 (inactive); in assay [16], -2.06 (inactive).

The record behind these values is PubChem BioAssay.
